CHX counter: counter-screen hit for Shiga toxin inhibitors, cycloheximide. cell reporter, cycloheximide protein synthesis inhibition counterscreen. max response, %. 12% of 300,000 active. AID 2314; in the data active = max response mostly above about 13%, no sharp cut-off; inactive = mostly below about 14%; also: read at 38.3 µM for the half of the compounds with a filed dose
Pf growth 48h: P. falciparum growth inhibition at 48 hours (one generation). P. falciparum luciferase growth in erythrocytes, 48 h. Potency, µM (doses to about 28.7 µM), actives largely listed as inhibitors. 5.9% of 310,000 active
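Read-out is firefly luciferase luminescence from an integrated reporter in P. falciparum, so falling signal marks reduced parasite growth. Infected erythrocytes were at 2% hematocrit and 0.1% parasitemia (final) in Albumax-supplemented RPMI 1640.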
Pf growth 96h: P. falciparum growth inhibition at 96 hour, primary screen for plastid delayed-death inhibitors. Potency, µM (highest dose often 28.7 µM), actives largely listed as inhibitors. AID 504834. P. falciparum luciferase reporter growth, 96 h. 6.9% of 320,000 active
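P. falciparum expressing integrated firefly luciferase grown in erythrocytes (2% hematocrit, 0.05% parasitemia final) with compounds for 96 hours at 37 C, 5% CO2. Growth inhibition read as loss of luminescence after adding luciferase detection reagent.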
HCMV antiviral: blocks human cytomegalovirus replication | activity change, negative = inhibition, % at 57.5 µM | 4.5% of 410,000 active | HFF cells, HCMV-luciferase reporter, 72 h; active compounds read low; in the data active = activity change below about -60%; inconclusive = no clear call, values can overlap the other calls; inactive = above about -39%
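After 16 h attachment at 37C, HFF cells received test compound and HCMV-luciferase (1 PFU/cell); reporter luminescence read 72 h later, data normalized against buffer-only and known inhibitor Salinomycin.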
Shiga inhibitor: blocks Shiga toxin action in Vero cells; AID 2315; 9.2% of 290,000 active; Vero cells, Shiga toxin protein synthesis inhibition reporter; inhibition, % at 38.7 µM; in the data active = inhibition mostly above about 28%, no sharp cut-off; inactive = mostly below about 43%
A number is an active result; – = inactive; ? = inconclusive; · = no result shown; [ ] = another dose, or the depositor's remark. The list is not random: actives were taken first. Their share in the collection is about 20%. Unless noted, calls follow the shape of the dose curve; as a rule, active = well fitted inhibition curve with a large enough effect; inconclusive = small, poorly fitted or top-dose-only effect, or another doubt; inactive = no such curve, though single readings can be large or run the other way.

SMILES | CHX counter | Pf growth 48h | Pf growth 96h | HCMV antiviral | Shiga inhibitor
Cc1noc(C)c1CN(C(=S)NC1CC2CCC1C2)c1ccccc1 (centres undefined) | – | 12µM | – | – | –
COc1ccc(N(CC(=O)NN=C2CCCCCCC2)S(=O)(=O)c2ccccc2)cc1 | – | – | – | -64 | –
Cc1cccc(N=Cc2[nH]c3ccc(Br)c(Cl)c3c2O)c1 | – | 15µM | – | – | 63
COc1ccc(CCNC(=O)COC(=O)Cn2cnc3ccccc32)cc1OC | – | – | – | – | –
N#C/C(=C(/O)CCl)c1nc(-c2ccccc2)cs1 | 21.3 | – | – | – | 52.4
CC(=O)Nc1ccc(NC(=O)CN(c2ccc(C34CC5CC(CC(C5)C3)C4)cc2)S(C)(=O)=O)cc1 | – | – | – | – | –
Cc1c(C(=O)Nc2cccnc2)oc2ccc(Br)cc12 | 34 | – | – | – | 75
CC1CCCCC12NC(=O)N(CC(=O)N1CCN(S(=O)(=O)/C=C/c3ccccc3)CC1)C2=O (centres undefined) | · | 10µM | ? | – | ·
Cc1ccc(C2N(c3cccc(Cl)c3)C(=O)N3CCCN23)cc1 (centres undefined) | – | ? | ? | – | –
CC(COc1ccccc1)OC(=O)Nc1ccccc1 (centres undefined) | · | · | · | – | ·
CC1CC(C)CN(C(=O)CCNS(=O)(=O)c2ccc3c(c2)CCC(=O)N3)C1 (centres undefined) | – | – | ? | – | –
COc1ccccc1C(=O)NC(=S)Nc1cccnc1Cl | 17.5 | – | – | – | –
CC1CCCCN1C(=O)c1ccc2c(c1)N(Cc1cccc(Cl)c1)C(=O)c1ccccc1S2=O (centres undefined) | · | · | · | -68 | ·
CCCN1C(=O)C[C@H](S(=O)(=O)c2ccccc2)[C@H]1c1ccccc1 | · | · | · | – | ·
COc1ccccc1NC(=S)NC(=O)CCc1ccccc1 | – | – | – | – | –
CSc1ccc(CN(C)C(=O)C2CCN(C(=O)Nc3ccccc3)CC2)cc1 | · | ? | – | – | ·
CC1(C)CC(=O)C2=C(C1)N1C(=C(C#N)C2c2ccccc2Cl)N=C(N)c2ccccc21 (centres undefined) | – | 13µM | – | – | –
CCc1cc2c(=O)c(-c3nc4ccccc4n3C)coc2c(CN2CCCC(C)C2)c1O (centres undefined) | – | ? | ? | – | –
CC1(c2nnnn2Cc2ccccc2)CCC(=O)N1CCc1ccccc1F (centres undefined) | · | · | · | – | ·
Nc1nc(-c2ccc(Br)s2)c(Br)s1 | 38 | – | · | – | 63
Cn1cnnc1SCC(=O)c1ccc2c(c1)CCCC2 | 32 | – | – | – | 69
O=C(CSc1ccccn1)c1ccc(F)cc1 | 34 | · | – | – | 58
CCNC(=S)N/N=C(\C)c1ccc2ccccc2c1OC(F)F | – | 10µM | ? | – | –
COC(=O)[C@]12CCCCC=C1N(Cc1ccccc1)C(=O)[C@H](CC(=O)NCCCCc1ccccc1)C2 | · | · | · | – | ·
O=C(CC(=O)NC1CCCCC1)N/N=C/c1ccc(Cl)cc1 | – | – | 4.7µM | – | –
SMILES | CHX counter | Pf growth 48h | Pf growth 96h | HCMV antiviral | Shiga inhibitor
CCCN1C(=O)/C(=C/c2c(NCCCOCC)nc3c(C)cccn3c2=O)SC1=S | – | ? | – | – | –
CC(C)CC(C(=O)NC(C)(C)C)N(Cc1ccccc1Cl)C(=O)c1snc(C(N)=O)c1N (centres undefined) | – | ? | ? | ? | –
O=C(O)CCC(=O)N1CC=C(c2ccccc2)CC1 | 49.7 | · | ? | – | 78.6
COc1ccc(NC(=O)CC2CC3CCC2C3)cn1 (centres undefined) | 19.7 | – | – | – | –
CNC(=S)N(CCc1c(C)[nH]c2ccc(OC)cc12)Cc1cc(OC)c(OC)c(OC)c1 | – | 10.4µM | 14.7µM | – | –
COc1ccc(CNC(=O)Cn2c(=O)oc3cc(S(=O)(=O)NCc4ccccc4)ccc32)cc1 | · | · | · | – | ·
COc1ccc(C)cc1NC(=O)Cn1cc(S(=O)(=O)Cc2ccccc2Cl)c2ccccc21 | · | · | · | – | ·
Cc1oc2ncn(C)c(=O)c2c1C(=O)N1CCN(c2ccc(Cl)cc2)CC1 | · | · | · | – | ·
Cc1ccc(-n2c(C)nc3c(cnn3-c3ccc(F)cc3)c2=O)cc1C | – | – | – | – | –
CCC(Sc1nc2cc3c(cc2c(=O)n1CCCCCC(=O)NCc1ccc2c(c1)OCO2)OCO3)C(=O)NCCCOC (centres undefined) | · | · | · | – | ·
O=C(Cn1nnc(-c2ccccc2)n1)Nc1ccc2c(c1)OCO2 | – | – | · | – | –
CCOC(=O)C1(Cc2cccc(Cl)c2)CCCN(C(=O)c2cc(C(C)C)nn2C)C1 (centres undefined) | 31.8 | ? | – | – | –
COCCN(Cc1cn[nH]c1-c1ccc2cc(OC)ccc2c1)C(C)C | – | – | 12µM | – | –
O=C1CCC[C@H]2[C@@H](Cc3ccccc3)[C@@H](NS(=O)(=O)c3ccc(Br)cc3)CC[C@]23CCCN13 | · | · | · | – | ·
COCc1c(Br)c(C)nc(OCC(=O)N/N=C/c2cc(C)n(-c3ccc([N+](=O)[O-])cc3)c2C)c1C#N | – | 12µM | ? | – | –
O=C(Nc1ccnn1C1CCN(C(=O)CCc2ccc(F)cc2)CC1)C1CCOC1 (centres undefined) | 20 | ? | – | – | –
COc1ccccc1-n1cc(-c2ccc(Br)cc2)[nH]c1=S | 17 | ? | – | – | –

Compound activity deposited in PubChem by National Center for Advancing Translational Sciences (NCATS).
